Source: ChEMBL document CHEMBL3988442, “University of Dundee, Small-Polar-MMV Screening Library” (2021)
For some of these results: Measured potencies and affinities stand elsewhere.

Experiments:
Design in all cases: scale not given: direction of the effect not stated beside the values
[1] = target: Protein translocase subunit SecA (Escherichia coli (strain K12)) (UniProt P10408); experiment: Assay to Identify E. coli SecA ATPase Inhibitors; assay type: functional; settings: 30 µM
[2] = target: T1, Ubiquitin-activating enzyme e1, putative (Leishmania donovani (strain BPK282A1)) (UniProt E9BSI1); experiment: Leishmania donovani Ubiquitin Activating Enzyme (LdE1); assay type: functional; settings: 30 µM
T1 sequence (whole entry): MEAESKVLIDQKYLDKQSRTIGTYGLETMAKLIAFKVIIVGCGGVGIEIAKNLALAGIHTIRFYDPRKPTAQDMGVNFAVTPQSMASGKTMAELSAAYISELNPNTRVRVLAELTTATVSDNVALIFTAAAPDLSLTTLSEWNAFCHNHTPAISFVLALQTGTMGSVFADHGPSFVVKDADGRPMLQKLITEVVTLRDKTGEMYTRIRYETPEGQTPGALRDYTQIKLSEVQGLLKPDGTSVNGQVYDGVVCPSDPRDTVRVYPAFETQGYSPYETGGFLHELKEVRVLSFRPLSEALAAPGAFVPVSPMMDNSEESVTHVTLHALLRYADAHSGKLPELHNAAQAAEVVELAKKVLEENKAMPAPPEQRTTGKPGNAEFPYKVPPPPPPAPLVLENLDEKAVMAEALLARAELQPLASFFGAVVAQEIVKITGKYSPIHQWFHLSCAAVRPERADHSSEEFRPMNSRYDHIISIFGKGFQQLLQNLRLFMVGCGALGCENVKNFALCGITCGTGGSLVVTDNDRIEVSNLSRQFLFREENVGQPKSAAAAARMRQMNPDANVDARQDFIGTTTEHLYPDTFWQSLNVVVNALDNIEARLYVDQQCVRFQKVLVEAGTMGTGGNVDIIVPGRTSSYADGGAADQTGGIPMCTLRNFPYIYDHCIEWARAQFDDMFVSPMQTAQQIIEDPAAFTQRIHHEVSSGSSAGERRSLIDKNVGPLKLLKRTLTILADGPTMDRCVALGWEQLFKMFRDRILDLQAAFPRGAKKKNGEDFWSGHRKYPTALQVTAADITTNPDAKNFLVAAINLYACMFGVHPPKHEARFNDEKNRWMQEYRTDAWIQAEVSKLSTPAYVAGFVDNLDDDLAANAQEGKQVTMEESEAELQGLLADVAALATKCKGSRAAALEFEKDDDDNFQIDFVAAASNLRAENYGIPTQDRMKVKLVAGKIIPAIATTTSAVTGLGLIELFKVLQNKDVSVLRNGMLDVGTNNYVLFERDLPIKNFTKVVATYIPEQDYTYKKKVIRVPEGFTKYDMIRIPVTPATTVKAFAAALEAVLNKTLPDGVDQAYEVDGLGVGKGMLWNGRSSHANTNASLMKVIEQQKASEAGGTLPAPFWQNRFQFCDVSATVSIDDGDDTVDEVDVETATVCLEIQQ

[3] = target: AMP-activated protein kinase, AMPK (Homo sapiens) (UniProt P54646+O43741+P54619+Q9UGJ0+Q9Y478+Q13131+Q9UGI9); experiment: AMP-dependent Kinase enzyme assay. An in vitro enzyme assay that detects ADP turnover that is directly proportional to AMPK activity. This uses naive AMPK that is activated during the assay with MK-8722; assay type: functional; settings: 30 µM
[4] = target: Sialic acid-binding Ig-like lectin 9 (Homo sapiens) (UniProt Q9Y336); experiment: Hs-Siglec9 ALPHAscreen SOP 20170721; settings: 10 µM
Sequence of Sialic acid-binding Ig-like lectin 9 (Homo sapiens) (Q9Y336 whole entry): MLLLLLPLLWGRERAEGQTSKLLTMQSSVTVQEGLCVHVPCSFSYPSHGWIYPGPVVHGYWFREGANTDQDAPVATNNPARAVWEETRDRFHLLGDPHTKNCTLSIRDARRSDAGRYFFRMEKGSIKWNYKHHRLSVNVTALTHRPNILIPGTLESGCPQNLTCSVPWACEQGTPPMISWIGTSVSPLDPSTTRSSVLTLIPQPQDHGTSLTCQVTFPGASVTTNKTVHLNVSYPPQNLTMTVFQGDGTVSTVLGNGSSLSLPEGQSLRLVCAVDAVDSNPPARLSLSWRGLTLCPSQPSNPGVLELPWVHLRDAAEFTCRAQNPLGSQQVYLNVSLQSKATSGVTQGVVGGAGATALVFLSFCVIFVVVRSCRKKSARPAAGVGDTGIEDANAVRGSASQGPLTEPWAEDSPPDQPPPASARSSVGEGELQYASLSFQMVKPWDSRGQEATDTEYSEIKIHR

Trypanosoma cruzi = experiment: Trypanosoma cruzi phosphomannomutase and mannose-1-phosphate guanylyltransferase assay; assay type: functional; settings: 10 µM
[5] = target: T2, Arginase-2, mitochondrial (Homo sapiens) (UniProt P78540); experiment: in vitro enzyme assay to detect the production of urea directly proportional to the activity of Arginase II; assay type: functional; settings: 33.3 µM; also: in the data most compounds retested in dose-response had high values
T2 sequence (whole entry): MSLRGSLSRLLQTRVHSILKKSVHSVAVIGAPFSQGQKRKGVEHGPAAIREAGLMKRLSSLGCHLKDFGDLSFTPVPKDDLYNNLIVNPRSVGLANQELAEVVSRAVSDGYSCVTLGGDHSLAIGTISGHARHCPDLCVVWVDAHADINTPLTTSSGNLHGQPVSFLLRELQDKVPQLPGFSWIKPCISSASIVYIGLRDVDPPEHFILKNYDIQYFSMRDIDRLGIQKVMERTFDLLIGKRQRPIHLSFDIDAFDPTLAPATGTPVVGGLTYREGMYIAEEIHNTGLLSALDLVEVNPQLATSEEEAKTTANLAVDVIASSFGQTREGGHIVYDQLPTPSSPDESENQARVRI

[6] = target: T3, Proteasome subunit beta (Trypanosoma cruzi) (UniProt O96673); experiment: Trypanosoma cruzi proteasome chymotrypsin-like activity (TcProtChymo) assay.; also: in the data most compounds retested in dose-response had high values; assay type: functional; settings: 9.37 µM
T3 sequence (whole entry): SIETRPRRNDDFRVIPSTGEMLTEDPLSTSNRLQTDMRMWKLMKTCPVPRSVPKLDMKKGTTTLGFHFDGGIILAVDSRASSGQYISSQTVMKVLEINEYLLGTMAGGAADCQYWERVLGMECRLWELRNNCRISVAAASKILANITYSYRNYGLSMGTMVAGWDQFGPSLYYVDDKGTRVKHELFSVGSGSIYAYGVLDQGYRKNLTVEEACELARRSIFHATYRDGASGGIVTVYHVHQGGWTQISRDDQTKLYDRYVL

Homo sapiens = species: Homo sapiens; experiment: To identify inhibition of the IFN signalling (Jak-Stat) pathway via expression of an eGFP reporter gene under the control of an IFN-stimulated response element (ISRE) containing MxA promoter.; assay type: functional; settings: 30 µM
[7] = target: T4, Tyrosyl-tRNA synthetase, putative (Trypanosoma cruzi (strain CL Brener)) (UniProt Q4DSP6); experiment: Trypanosoma cruzi tyrosyl tRNA synthetase (TcYRS) _High Tyrosine SOP; assay type: functional; settings: 30 µM; also: in the data most compounds retested in dose-response had high values
T4 sequence (whole entry): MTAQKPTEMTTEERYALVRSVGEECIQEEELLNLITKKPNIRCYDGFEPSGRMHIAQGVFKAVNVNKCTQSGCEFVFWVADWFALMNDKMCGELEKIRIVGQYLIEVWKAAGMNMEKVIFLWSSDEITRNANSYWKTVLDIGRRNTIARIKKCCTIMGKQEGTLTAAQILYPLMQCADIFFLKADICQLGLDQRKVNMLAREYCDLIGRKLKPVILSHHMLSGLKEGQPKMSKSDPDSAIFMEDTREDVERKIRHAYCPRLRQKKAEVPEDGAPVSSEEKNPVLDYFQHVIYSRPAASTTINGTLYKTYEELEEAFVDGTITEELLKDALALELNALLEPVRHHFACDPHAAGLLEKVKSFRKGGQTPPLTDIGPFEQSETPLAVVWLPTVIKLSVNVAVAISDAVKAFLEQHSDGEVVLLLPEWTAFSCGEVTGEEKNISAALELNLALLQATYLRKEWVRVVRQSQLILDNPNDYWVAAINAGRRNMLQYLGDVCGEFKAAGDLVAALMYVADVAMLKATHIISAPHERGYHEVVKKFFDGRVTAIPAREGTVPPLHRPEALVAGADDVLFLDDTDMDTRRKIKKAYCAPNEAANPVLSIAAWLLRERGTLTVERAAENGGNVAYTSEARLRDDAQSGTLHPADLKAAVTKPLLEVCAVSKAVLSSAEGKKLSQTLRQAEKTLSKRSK

[8] = target: T4, Tyrosyl-tRNA synthetase, putative (Trypanosoma cruzi (strain CL Brener)); experiment: Trypanosoma cruzi tyrosyl tRNA synthetase (TcYRS) SOP; assay type: functional; settings: 30 µM
[9] = target: Chromo domain-containing protein 1 (Saccharomyces cerevisiae (strain ATCC 204508 / S288c) (Baker's yeast)) (UniProt P32657); experiment: ScCHD-1 Enzyme Inhibition Assay; assay type: functional; settings: 30 µM; also: in the data most compounds retested in dose-response had high values
Sequence of Chromo domain-containing protein 1 (Saccharomyces cerevisiae (strain ATCC 204508 / S288c) (Baker's yeast)) (P32657 whole entry, the tested form may be a part): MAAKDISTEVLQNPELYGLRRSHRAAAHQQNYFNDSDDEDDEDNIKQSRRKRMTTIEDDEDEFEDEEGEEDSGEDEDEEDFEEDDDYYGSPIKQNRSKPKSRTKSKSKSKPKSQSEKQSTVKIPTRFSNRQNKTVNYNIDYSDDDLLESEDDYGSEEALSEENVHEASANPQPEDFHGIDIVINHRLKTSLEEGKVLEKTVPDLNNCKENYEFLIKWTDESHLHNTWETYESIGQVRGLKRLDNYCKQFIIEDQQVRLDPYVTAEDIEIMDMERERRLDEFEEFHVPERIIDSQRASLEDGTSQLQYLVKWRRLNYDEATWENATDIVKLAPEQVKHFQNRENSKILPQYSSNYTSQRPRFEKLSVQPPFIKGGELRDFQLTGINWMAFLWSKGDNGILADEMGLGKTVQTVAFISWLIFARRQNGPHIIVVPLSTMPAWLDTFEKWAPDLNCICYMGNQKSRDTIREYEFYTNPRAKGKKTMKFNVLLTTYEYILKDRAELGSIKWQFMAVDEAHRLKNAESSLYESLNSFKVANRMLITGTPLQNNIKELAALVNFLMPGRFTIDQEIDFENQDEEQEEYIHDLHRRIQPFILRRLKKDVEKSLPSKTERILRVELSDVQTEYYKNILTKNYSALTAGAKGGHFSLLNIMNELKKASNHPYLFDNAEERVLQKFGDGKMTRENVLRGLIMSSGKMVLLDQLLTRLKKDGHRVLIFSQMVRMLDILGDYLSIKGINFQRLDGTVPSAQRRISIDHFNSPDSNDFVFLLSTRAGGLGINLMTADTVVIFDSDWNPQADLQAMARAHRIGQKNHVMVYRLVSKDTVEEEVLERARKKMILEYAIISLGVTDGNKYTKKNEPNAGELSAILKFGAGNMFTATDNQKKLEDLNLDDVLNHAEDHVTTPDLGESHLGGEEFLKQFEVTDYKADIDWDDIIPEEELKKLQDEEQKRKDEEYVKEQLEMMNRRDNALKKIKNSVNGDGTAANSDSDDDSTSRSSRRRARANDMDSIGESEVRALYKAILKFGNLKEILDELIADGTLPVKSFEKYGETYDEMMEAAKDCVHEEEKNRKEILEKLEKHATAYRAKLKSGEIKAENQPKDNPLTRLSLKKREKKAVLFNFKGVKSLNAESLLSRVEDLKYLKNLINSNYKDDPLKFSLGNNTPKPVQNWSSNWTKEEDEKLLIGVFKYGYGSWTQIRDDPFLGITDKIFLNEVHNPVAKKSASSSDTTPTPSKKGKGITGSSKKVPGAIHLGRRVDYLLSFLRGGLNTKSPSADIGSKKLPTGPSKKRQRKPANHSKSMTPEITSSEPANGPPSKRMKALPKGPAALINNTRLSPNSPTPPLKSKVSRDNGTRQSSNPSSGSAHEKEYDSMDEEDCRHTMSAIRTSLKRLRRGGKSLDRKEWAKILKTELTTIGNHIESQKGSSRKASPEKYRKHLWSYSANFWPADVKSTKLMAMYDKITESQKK

Sequence of Protein translocase subunit SecA (Escherichia coli (strain K12)) (P10408 whole entry): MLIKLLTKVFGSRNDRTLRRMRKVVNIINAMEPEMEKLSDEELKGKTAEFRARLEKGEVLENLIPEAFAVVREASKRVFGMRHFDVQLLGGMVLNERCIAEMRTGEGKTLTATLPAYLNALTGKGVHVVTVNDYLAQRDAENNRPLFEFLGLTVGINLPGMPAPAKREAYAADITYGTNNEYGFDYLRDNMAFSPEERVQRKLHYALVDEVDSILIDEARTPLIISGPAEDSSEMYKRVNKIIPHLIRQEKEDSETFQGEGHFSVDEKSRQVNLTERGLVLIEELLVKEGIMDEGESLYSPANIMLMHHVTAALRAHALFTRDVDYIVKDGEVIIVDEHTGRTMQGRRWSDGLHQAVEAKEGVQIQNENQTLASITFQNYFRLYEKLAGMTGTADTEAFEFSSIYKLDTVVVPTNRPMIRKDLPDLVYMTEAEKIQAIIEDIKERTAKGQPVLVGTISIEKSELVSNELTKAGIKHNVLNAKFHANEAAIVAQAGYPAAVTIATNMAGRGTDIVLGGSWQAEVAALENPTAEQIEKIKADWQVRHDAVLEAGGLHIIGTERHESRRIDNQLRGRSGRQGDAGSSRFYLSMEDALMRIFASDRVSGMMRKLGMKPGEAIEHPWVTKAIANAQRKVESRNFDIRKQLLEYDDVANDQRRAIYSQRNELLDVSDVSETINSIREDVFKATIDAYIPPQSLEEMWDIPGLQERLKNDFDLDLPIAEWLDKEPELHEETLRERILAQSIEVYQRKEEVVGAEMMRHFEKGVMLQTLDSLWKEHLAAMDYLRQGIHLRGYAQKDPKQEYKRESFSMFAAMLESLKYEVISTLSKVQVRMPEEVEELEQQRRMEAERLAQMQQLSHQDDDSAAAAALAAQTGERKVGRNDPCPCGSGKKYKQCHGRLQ

Row | Compound | Percent Effect [1] | Percent Effect [2] | Percent Effect [3] | Percent Effect [4] | Percent Effect (Trypanosoma cruzi) | Percent Effect [5] | Percent Effect [6] | Percent Effect (Homo sapiens) | Percent Effect [7] | Percent Effect [8] | Percent Effect [9]
1 | Cc1noc(C)c1C(=O)NCc1ccnc(OCC(F)(F)F)c1 | -3.23% | 26.3% | -1.27% | 0.107% | 7.52% | 0% | 11.2% | 10.2% | 7.35% | 9.76% | -11%
2 | CCc1cnc(N)nc1NCCN1CCCCC1 | -4.23% | 13% | 1.45% | 11.9% | 6.59% | 2.76% | 7.16% | 4.63% | 7.53% | 16.1% | -7.73%
3 | CN(CCNC(=O)N1CCN(Cc2ccon2)CC1)c1ccccc1 | -4.87% | 5.33% | -2.4% | 0.269% | -5.75% | 2.6% | 12.2% | -1.26% | 3.83% | 3.7% | -4.99%
4 | CN(C(=O)NCc1ccncc1)C1CCN(c2ccccc2)C1=O (stereo not given) | -4.85% | 13.2% | -3.87% | 3.74% | 6.58% | -3.06% | 10% | 5.78% | 6.37% | 12.2% | -10.8%
5 | CCOc1cc(/C=C/c2ncc(C(=O)O)s2)cc(Cl)c1OC | -1.71% | 8.86% | 6.6% | 1.04% | -7.28% | -4.52% | 12.3% | 10.1% | 0% | 7.59% | -21.1%
6 | Cc1ccc(C2(CN3CCCC3)CCNCC2)nc1 | -3.03% | 8.11% | -4.02% | 3.83% | 2.32% | -2.86% | 11.6% | -11.7% | 10.1% | 9.76% | -0.82%
7 | CS(=O)(=O)c1snnc1C1CCN(Cc2ccncc2)CC1 | -6.59% | 4.05% | 2.28% | -0.45% | -3.75% | -2.09% | 9.83% | 23.2% | 0% | 1.3% | 5.8%
8 | CNc1cc2c(nn1)CCN(C(=O)C1CCCc3ccccc31)C2 (stereo not given) | -1.49% | 7.59% | -8.51% | 1.73% | -4.44% | 4.18% | -2.38% | 8.64% | 5.42% | 3.8% | -3.47%
9 | Cc1cn2c(n1)CCC(NC(=O)CCn1cncn1)C2 (stereo not given) | -8.14% | 5.26% | -6.54% | -5.36% | -3.64% | -2.88% | 10.4% | -0.843% | -1.48% | 1.24% | 7.18%
10 | COCc1cc(O)nc(C2CCCN(Cc3cc(OC)ccc3F)C2)n1 (stereo not given) | -7.04% | 1.35% | 4.88% | 5.64% | -3.56% | -2.09% | -0.312% | 16.7% | -2.15% | -1.3% | -9.01%
11 | CC(C)CN1CCCn2nc(CNC(=O)CCN)cc2C1 | -6.28% | 5.33% | 4.29% | 6.76% | 1.85% | 3.65% | 13.4% | 7.88% | 6.01% | 16.1% | -5.7%
12 | O=C(O)[C@]12CCCN(Cc3ccncc3)[C@@H]1CCN(c1cnccn1)C2 | -3.31% | 2.67% | -1.2% | -3.96% | -6.91% | -0.521% | 21.6% | 22% | -0.546% | 1.24% | -6.37%
13 | CN1CCC(Oc2ccc(NC(=O)c3cccc(Cl)c3)cc2)CC1 | -5.92% | 0% | 6.08% | 4.72% | 3.05% | 19.3% | 10.2% | 12.9% | -5.38% | 1.24% | -3.75%
14 | COc1ccc(CN2C[C@H](OCC3CCOCC3)[C@H]3COC[C@H]32)cc1 | -0.325% | 0% | -1.04% | 9.22% | -0.992% | -3.99% | 15.3% | 3.85% | 11.5% | 11.1% | -1.49%
15 | COC(=O)c1ccc(N2CCN(CCC#N)C(C)C2)cc1 (stereo not given) | -7.22% | 10.5% | 3.82% | -3.31% | -8.12% | -0.36% | 4.15% | 5% | 5.42% | 3.7% | 0.577%
16 | CC(C)c1nc2n(n1)CC(NCc1ncc(-c3ccccc3)o1)CC2 (stereo not given) | -0.807% | 2.6% | -3.44% | 5.78% | 4.8% | 4.84% | 4.12% | 8.03% | 2.86% | 2.35% | -14.2%
17 | O=C(COCc1nc(-c2ccncc2)no1)N1CCCCCC1 | -5.55% | 5.2% | -3.82% | 21.3% | -35.1% | -55.2% | 8.65% | 15.5% | 5.38% | 13.6% | 120%
18 | CC(=O)c1cccc(NC(=O)CN2CCCCC2C2OCCO2)c1 (stereo not given) | -5.29% | 5.41% | 1.19% | -1.14% | -2.54% | 5% | 8.37% | -2.75% | 5.94% | 11% | -4.75%
19 | CC(C)(C)c1ncc2c(n1)CN(C(=O)c1ccc(-c3nc[nH]n3)cc1)C2 | -4.17% | 19.2% | -3.06% | 7.66% | 4.37% | 1.2% | 6.76% | -4.4% | 7.29% | 21% | -8.9%
20 | O=C(Cc1ccc2c(c1)OCCO2)NC1CCN(CC(F)F)CC1 | -6.42% | 7.79% | 6.85% | 8.97% | -3% | 0% | 6.93% | -4.72% | 3.88% | 9.76% | -6.97%
